In PubChem BioAssay (EPA / NIEHS):
“And” between values parts separate entries of the source, which are not always exact repeats. Equal values may be shown once. The source made the active and inactive calls. The calls were made as follows: active = hit-call score of the fitted dose curve at least 0.9, where 1 is the maximum; inactive = score below 0.9.

assay: BSK_hDFCGF_Proliferation: Cell Proliferation Assessment in the BioMAP Diversity Plus: hDFCGF Assay (AID 2283059); conditions: primary human foreskin fibroblasts;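 also: curves fitted for both rise and fall of signal versus DMSO baseline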
Protocol: BSK_hDFCGF is a cell-based, multiplexed-readout assay that uses foreskin fibroblast, a human skin primary cell, with measurements taken at 24 hours after chemical dosing in a 96-well plate.BSK_hDFCGF_Proliferation is an assay component measured in the BSK_hDFCGF assay. It measures […] related to cell proliferation using Sulforhodamine staining technology.Data from the assay component BSK_hDFCGF_Proliferation was analyzed into 1 assay endpoint. This assay endpoint, BSK_hDFCGF_Proliferation, was analyzed with bidirectional fitting relative to DMSO as the negative control and baseline of activity. Using a type of viability reporter, measures of total protein for gain or loss-of-signal activity can be used to understand the viability at the cellular-level. Furthermore, this assay endpoint can be referred to as a secondary readout, because this assay has produced multiple assay endpoints where this one serves a viability function. To generalize the intended target to other relatable targets, this assay endpoint is annotated to the cell cycle intended target family, where the subfamily is proliferation.
The levels of cell surface (or secreted, indicated by the prefix "s") biomarker endpoints were measured by ELISA. Overt cytotoxicity to cells in confluent adherent cultures (all systems other than the BT system) was assessed by measuring total protein levels using sulforhodamine B (SRB) staining in parallel cultures at the time of biomarker measurements, indicated as SRB endpoints. For proliferation assays for adherent cell types, individual cell types are cultured at sub-confluence and relative cell numbers quantified by SRB staining at time points optimized for each system (48 h: 3C and CASM3C systems; 72 h: BT and HDF3CGF systems; 96 h: SAg system). SRB was performed by staining cells with 0.1% SRB after fixation with 10% TCA and reading wells at 560 nm.Viability and proliferation of PBMC (T cells) was quantified by Alamar Blue reduction for the SAg and BT systems. For PBMC viability (referred to as PBMC Cytotoxicity within the assay endpoint names), cells were plated (75,000/well in a 96-well plate) and then chemical samples added for 1 h before addition of activators, SEB and TSST-1 (20 ng/mL final concentration each). Cells were incubated for 90 h. Then, Alamar Blue (20 uL/well) (Invitrogen, Cat DAL1100) was added for 6 h, and the plates were read with a fluorescence microplate reader at 546/580 nm (excitation/emission). For PBMC proliferation, cells were plated and activated as above but incubated for only 16 h prior to addition of Alamar Blue. Plates were read after 6 h.

For `CCC(C)c1cc([N+](=O)[O-])cc([N+](=O)[O-])c1OC(=O)C=C(C)C` (stereo not drawn), which AC50 is on record?
The AC50 was 5.09 µM (active).

Which outcome does the source give for `CNC(=O)Oc1cc(C)c(SC)c(C)c1` here?
The outcome was “inactive”.

With `c1ccc(Nc2ccc3ccccc3c2)cc1` as the compound, how does the AC50 read?
The AC50 was 34.9 µM (active).

With `CCCC[N+](CCCC)(CCCC)CCCC` as the compound, how does the outcome read?
The outcome was “inactive”.

Which AC50 does the source give for `O=C1C(Cl)=C(Cl)C(=O)C(Cl)=C1Cl` here?
The AC50 was 1.63 µM (active).

For `CC(C)COP(=O)(OCC(C)C)OCC(C)C`, which outcome is on record?
The outcome was “inactive”.

With `O=c1c2ccccc2c(=O)c2c1cc(Cl)c1[nH]c3c([nH]c12)c(Cl)cc1c(=O)c2ccccc2c(=O)c13` as the compound, how does the outcome read?
The outcome was “inactive”.

With `COCC(=O)N(c1c(C)cccc1C)N1CCOC1=O` as the compound, how does the outcome read?
The outcome was “inactive”.

For `O=C(CCl)c1ccccc1`, which AC50 is on record?
The AC50 was 1.4 µM (active).

Which outcome does the source give for `O=[N+]([O-])O` here?
The outcome was “inactive”.

For `C=CC(=O)OCC(CC)CCCC` (stereo not drawn), which AC50 is on record?
Its AC50 is 30.3 µM (active).

With `C=CCN(CC=C)C(=O)C(Cl)Cl` as the compound, how does the outcome read?
The outcome was “inactive”.

With `CCCOC(=O)c1ccccc1C(=O)OCCC` as the compound, how does the outcome read?
The outcome was “inactive”.

With `COC(C)(C)CCC[C@H](C)C/C=C/C(C)=C/C(=O)OC(C)C` as the compound, how does the AC50 read?
Its AC50 is 31.2 µM (active).

With `O=C(O)CCCc1ccc(N(CCCl)CCCl)cc1` as the compound, how does the AC50 read?
The AC50 was 6.32 µM (active) and 5.54 µM (active).

With `Clc1ccc(-c2ccccc2)cc1` as the compound, how does the outcome read?
Its outcome is “inactive”.

Which AC50 does the source give for `CC(C)(c1cc(Cl)c(O)c(Cl)c1)c1cc(Cl)c(O)c(Cl)c1` here?
Its AC50 is 7.69 µM (active).

For `O=c1[nH]c(Cl)c(Cl)cc1Cl`, which outcome is on record?
Its outcome is “inactive”.

With `O=[N+]([O-])c1ccc(Cl)cc1` as the compound, how does the outcome read?
The outcome was “inactive”.

Which outcome does the source give for `CC(=O)/C=C/c1ccccc1` here?
The outcome was “inactive”.

Which AC50 does the source give for `O=[N+]([O-])C=Cc1ccccc1` here?
The AC50 was 0.596 µM (active).

For `O=P1(NCCCl)OCCCN1CCCl` (stereo not drawn), which outcome is on record?
Its outcome is “inactive”.

Which AC50 does the source give for `CCCCCCCCCCCC#N` here?
The AC50 was 10.1 µM (active).

For `CC(C)CCCCCCCOP(=O)(Oc1ccccc1)Oc1ccccc1`, which AC50 is on record?
The AC50 was 3.16 µM (active).

For `CC1(C)[C@H](C(=O)O[C@H](C#N)c2cccc(Oc3ccccc3)c2)[C@@H]1C=C(Br)Br`, which outcome is on record?
Its outcome is “inactive”.

For `O=C1C=CC(=O)C=C1`, which AC50 is on record?
The AC50 was 11.2 µM (active) and 2.81 µM (active).

Which AC50 does the source give for `CCc1cc(C)cc(CC)c1-c1c(OC(=O)C(C)(C)C)n2n(c1=O)CCOCC2` here?
Its AC50 is 25.2 µM (active).

Which AC50 does the source give for `[Cd+2].[Cl-].[Cl-]` here?
The AC50 was 919 nM (active) and 655 nM (active).

For `O=S(=O)(c1ccccc1)c1ccccc1`, which outcome is on record?
Its outcome is “inactive”.

For `COc1ccc(CO)cc1`, which outcome is on record?
Its outcome is “inactive”.

Which outcome does the source give for `CC(C)(C)C(O)C(Oc1ccc(-c2ccccc2)cc1)n1cncn1` (stereo not drawn) here?
Its outcome is “inactive”.

Which outcome does the source give for `Oc1cc(Cl)ccc1Cl` here?
Its outcome is “inactive”.

Which outcome does the source give for `Nc1ccc(-c2ccc(N)c(N)c2)cc1N` here?
Its outcome is “inactive”.

Which AC50 does the source give for `Oc1ccc(C2(c3ccc(O)cc3)c3ccccc3-c3ccccc32)cc1` here?
Its AC50 is 1.12 µM (active) and 927 nM (active).

Which outcome does the source give for `N#CCCCCC#N` here?
Its outcome is “inactive”.

For `CC(C)CCCCCCCOC(=O)c1ccccc1C(=O)OCCCCCCCC(C)C`, which outcome is on record?
Its outcome is “inactive”.

Which AC50 does the source give for `Cc1ccc(OP(=O)(Oc2ccc(C)cc2)Oc2ccc(C)cc2)cc1` (tested in a mixture with another compound) here?
Its AC50 is 20 µM (active).

For `CC(C)(C)C(=O)CCl`, which outcome is on record?
Its outcome is “inactive”.
